In the library only some 2.3% were active in any assay of this set; here they are far more common.
Jurkat NFkB inh – inhibitors of the PMA/ionomycin-induced NF-kB reporter in Jurkat cells; PMA/ionomycin-induced NF-kB luciferase reporter, luminescence; hit rate 0.53% among 330,000; inhibition, % at 4 µM; in the data active = inhibition above about 50%
TRPM1 prom inh – inhibitors of MITF-driven TRPM1 promoter in melanoma cells | hit rate 0.83% among 330,000 | SK-MEL-5 TRPM1 promoter luciferase, 24 h | AID 488899 | inhibition, % at 12.5 µM;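 active = mean inhibition across replicates of 60% or more, whatever share of single replicates reaches that level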
697 NFkB inh – inhibitors of the PMA/ionomycin-induced NF-kB reporter in 697 B cells; hit rate 0.33% among 330,000; 697 B-cell NF-kB luciferase reporter, 16 h; inhibition, % at 4 µM; AID 435022; in the data active = inhibition above about 35%
LMP1 NFkB inh – Epstein-Barr LMP1 NF-kappaB reporter inhibition; LMP1-induced NF-kappaB luciferase reporter cells, luminescence; inhibition, % at 12.5 µM; AID 504558; hit rate 0.69% among 350,000; in the data active = inhibition above about 41%;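 also: 0% = neutral control wells and 100% = reference inhibitor control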
Gli-Sufu block – antagonists of Gli-Sufu signaling. inhibition, % at 5 µM. AID 588413. Sufu-KO-LIGHT fibroblasts, Gli luciferase reporter luminescence. hit rate 0.74% among 340,000;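 active = inhibition above about 55%, limit read from the data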;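 also: 0% = DMSO-treated cells and 100% = wells with medium but no cells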
Shn3 inh set2 – reduces Shn3 3'UTR luciferase signal in osteoblasts | Clone20 osteoblast Shn3 3'UTR firefly luciferase, 24 h | hit rate 0.52% among 360,000 | inhibition, % at 12.5 µM;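 active = mean inhibition of at least 75% with every replicate also reaching 75%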;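 also: 0% = median of neutral control wells and 100% = pilot-screen positive control compound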
Jurkat NFkB conf – lowers PMA/ionomycin-induced NF-kB signal in Jurkat cells | shares compounds with Jurkat NFkB inh | Jurkat NF-kB luciferase, 16 h | inhibition, % at 4 µM | hit rate 27% among 2,700 | AID 435020;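 active = inhibition reaching about 45% at 4 µM in either replicate, limit read from the data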;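 also: plate controls were PMA/ionomycin stimulated DMSO wells for no effect and unstimulated DMSO wells for full effect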
* marks the source's active call; other numbers are inactive results; ? = inconclusive; / = no result given.

SMILES | Jurkat NFkB inh | TRPM1 prom inh | 697 NFkB inh | LMP1 NFkB inh | Gli-Sufu block | Shn3 inh set2 | Jurkat NFkB conf
CCN(CC(=O)NCc1ccc(F)cc1)C(=O)/C=C/c1ccc(OC)c(S(=O)(=O)NC(C)C)c1 | 51* | 36 | 6 | 3 | -5 | 0 | 46
CCN1C(=O)C(=Cc2cccc(OC)c2Oc2ccc([N+](=O)[O-])cc2[N+](=O)[O-])SC1=S | 68* | 88* | -152 | -70 | 17 | 99* | 5
COc1ccccc1/C=C\C=N\n1c(C2CCCCC2)n[nH]c1=S | -12 | 0 | 3 | -2 | 3 | -11 | /
O=C1C=C(c2ccc3ncccc3c2)C[C@@H](c2ccc3c(c2)OCO3)C1 | 70* | 12 | -58 | 2 | 9 | -19 | 50*
Cc1cc(/C=N/n2cnnc2)c(C)n1-c1ccc(OCc2ccc(Cl)cc2)cc1 | 52* | 0 | 4 | 7 | 63* | 77 | 23
CN=c1scc(-c2ccco2)n1/N=C/c1ccc(O)c(O)c1 | 10 | 2 | -157 | -55 | 28 | 90* | /
COc1ccc(C(C)(O)c2nc(-c3ccc4c(c3)OCO4)cs2)cc1 (configuration not stated) | / | / | / | / | / | 15 | /
O=C(Nc1nnc(-c2cccs2)o1)c1cccc(Oc2ccccc2)c1 | 1 | -7 | 16 | 14 | 3 | 11 | /
Cc1ccccc1OCc1nc(-c2ccc(NC(=O)c3ccc4c(c3)OCO4)cc2)no1 | -1 | -2 | -77 | -10 | -13 | 4 | /
O=C(C[C@H]1C[C@H]2c3cc(NS(=O)(=O)c4ccc(F)cc4)ccc3O[C@H]2[C@H](CO)O1)NCc1ccncc1 | / | / | / | 2 | / | -5 | /
COC(=O)c1c(NC(C)=O)sc2c1CCN(Cc1ccccc1)C2 | -9 | / | 5 | -1 | 7 | -1 | /
CCC(=O)Nc1ccc(N2CCN(C(=O)c3ccccc3C)CC2)cc1 | 10 | 1 | 14 | -3 | -3 | 1 | /
Cc1cc2nnc(SCC(=O)NCc3ccco3)n2c2ccccc12 | 58* | 36 | -20 | 2 | -7 | 2 | 11
CCOc1ccc(C(=O)NCC(c2ccco2)N2CCOCC2)cc1 (configuration not stated) | 1 | -7 | -5 | 9 | -3 | 3 | /
Cc1ccc2c(c1)sc1nc(=O)n(-c3cccc(Cl)c3)c(=O)n12 | -167 | -99 | -78 | -69 | -106 | -58 | -34
Cc1oc(-c2ccc(Cl)cc2)nc1CS(=O)CC(=O)NCCCN1CCN(Cc2ccccc2)CC1 (configuration not stated) | 65* | 23 | -9 | 22 | 39 | ? | 41
COc1cc(C(O)c2nc(-c3cc(F)cc(F)c3)cs2)ccc1F (configuration not stated) | / | / | / | / | / | 9 | /
CCN(CC)C(=O)c1sc(NC(=O)Cc2cccs2)c(C#N)c1C | 8 | -6 | 7 | -11 | 5 | -24 | /
COc1ccc(OCC(=O)Nc2ccc(OC)c(S(=O)(=O)N3CCCCC3)c2)cc1 | 50* | 22 | -36 | -21 | 2 | 5 | 19
O=C(O)CN1C(=O)c2ccc(Oc3cccc4c3C(=O)N(CC(=O)O)C4=O)cc2C1=O | 10 | 10 | 4 | -6 | 1 | -8 | /
COc1ccc(CCn2c(Br)nc3c2c(=O)[nH]c(=O)n3C)cc1 | 57* | 18 | -16 | 15 | 6 | -19 | 25
CCN(CC)S(=O)(=O)c1cccc(C(=O)OCC(=O)N2CC(=O)Nc3ccccc32)c1 | 1 | -15 | 10 | 5 | -9 | -16 | /
COc1ccccc1OCc1ccc(C(=O)NCc2ccco2)o1 | -7 | -7 | -15 | -1 | -3 | 6 | /
COc1ccc(OC)c(NS(=O)(=O)c2ccc(N3CCCC3=O)cc2)c1 | 55* | 27 | 1 | 0 | 45 | 31 | 55*
CCOC(=O)C1CCN(C(=O)c2cccc(S(=O)(=O)N(C)C3CCCCC3)c2)CC1 | 13 | 7 | 11 | -2 | -4 | 5 | /
SMILES | Jurkat NFkB inh | TRPM1 prom inh | 697 NFkB inh | LMP1 NFkB inh | Gli-Sufu block | Shn3 inh set2 | Jurkat NFkB conf
CN(C)S(=O)(=O)N1CCN(c2cccc(Cl)c2)CC1 | -10 | 3 | -3 | -2 | 1 | -1 | /
Cn1nc([N+](=O)[O-])nc1Sc1nnc(-c2ccccc2)o1 | 74* | 12 | -165 | 3 | 46 | 6 | 70*
CCOc1ccc(S(=O)(=O)n2c([N+](=O)[O-])cnc2C)c(C)c1C | 4 | 7 | 7 | 9 | -2 | 7 | /
CCOC(=O)C1CCCCN1C(=O)c1oc2c(Cl)cc(C)cc2c1C (configuration not stated) | -1 | 0 | -7 | -5 | 9 | 9 | /
Cc1cc(SCC(=O)OCC(=O)NCc2ccc3c(c2)OCO3)c(C)cc1Br | 7 | 7 | 5 | -12 | -10 | -1 | /
CC(C)(C)c1ccc(NC(=O)c2ccccc2)c([N+](=O)[O-])c1 | -163 | -60 | -192 | -75 | -100 | -54 | -97
O=C1/C(=C/c2ccc(C(=O)O)cc2)CCC/C1=C\c1ccc(C(=O)O)cc1 | 5 | -9 | -5 | -2 | 1 | -15 | /
CCc1ccc(N2C(=O)C(Cl)=C(Nc3ccc(C(=O)N4CCCC4)cc3)C2=O)cc1 | 83* | -24 | -117 | 10 | 2 | 23 | 88*
CCOC(=O)N1CCN(c2c(NCc3ccc(Cl)cc3)c(=O)c2=O)CC1 | 50 | 21 | -25 | 2 | -10 | 14 | /
CSc1cccc(N2CC(C(=O)NCCC3=CCCCC3)CC2=O)c1 (configuration not stated) | 9 | -21 | 9 | -17 | -6 | -15 | /
NS(=O)(=O)c1ccc(Sc2nc3ccccc3s2)c([N+](=O)[O-])c1 | 98* | -8 | -30 | 70* | 14 | / | 89*
CCN(Cc1ccccc1)C(=O)CN1C(=O)NC2(CC(C)CC(C)(C)C2)C1=O (configuration not stated) | 2 | 0 | 13 | 10 | -2 | -12 | /
CC(C)(C)C1CCc2c(sc(NC(=O)CSc3ncn[nH]3)c2C#N)C1 (configuration not stated) | -10 | 8 | -11 | -1 | 3 | 29 | /
COc1cc(OC)cc(-c2cc3nc(C)c(CCC(=O)NC(C)CCc4ccco4)c(C)n3n2)c1 (configuration not stated) | 7 | -4 | 22 | 10 | 21 | 30 | /
O=C(Nc1c(-c2ccc3c(c2)OCO3)[nH][nH]c1=O)c1cnccn1 | / | / | / | / | / | -5 | /
COc1ccc(/C=N/NC(=O)CCn2cnc(-c3ccccc3)c2-c2ccccc2)cc1OC | 64* | 21 | -33 | 12 | 5 | 19 | 20
COc1ccc(CC(=O)NNc2ncnc3c2cnn3C)cc1 | 12 | -9 | 15 | 9 | -3 | -11 | /
Cc1ccccc1NS(=O)(=O)c1ccc(N2CCCC2=O)cc1 | 54* | 13 | -83 | 15 | 0 | 19 | 48
O=C1/C(=C/c2ccccn2)COc2ccccc21 | -15 | -5 | 0 | 14 | -8 | 10 | /
CCOc1ccccc1CN1CCN(Cc2cc(=O)c3ccccc3[nH]2)CC1CCO (configuration not stated) | 51* | -10 | -13 | -17 | 13 | 7 | 17
COc1ccc(OC)c(CN2CCC(Cc3ccccc3)CC2)c1 | 19 | -1 | 12 | -20 | 25 | 21 | /
COc1ccccc1CNS(=O)(=O)c1ccc(-c2cnc(C3CC3)o2)cc1 | 51* | 10 | -54 | 45* | 36 | 27 | 50*
